# USP8 block = human USP8 deubiquitinase inhibition. 4.2% of 47,000 active. inhibition, % at 20 µM. P40818. purified USP8, Ub-rhodamine cleavage fluorescence, 30 min
# USP10 block = human USP10 deubiquitinase inhibition | purified USP10, Ub-rhodamine fluorescence, 60 min | inhibition, % at 20 µM | 1.1% of 47,000 active | AID 1645856
# USP30 block = inhibitors of human USP30 deubiquitinase | purified USP30, Ub-rhodamine cleavage fluorescence | AID 1645860 | 5.3% of 47,000 active | Q70CQ3 | inhibition, % at 25 µM
# USP17 block = inhibitors of human USP17 deubiquitinase; A8MUK1; purified USP17, Ub-rhodamine cleavage fluorescence, 3 h; inhibition, % at 50 µM; 6.5% of 47,000 active; AID 1645855
# Target sequence (A8MUK1 whole entry, looked up): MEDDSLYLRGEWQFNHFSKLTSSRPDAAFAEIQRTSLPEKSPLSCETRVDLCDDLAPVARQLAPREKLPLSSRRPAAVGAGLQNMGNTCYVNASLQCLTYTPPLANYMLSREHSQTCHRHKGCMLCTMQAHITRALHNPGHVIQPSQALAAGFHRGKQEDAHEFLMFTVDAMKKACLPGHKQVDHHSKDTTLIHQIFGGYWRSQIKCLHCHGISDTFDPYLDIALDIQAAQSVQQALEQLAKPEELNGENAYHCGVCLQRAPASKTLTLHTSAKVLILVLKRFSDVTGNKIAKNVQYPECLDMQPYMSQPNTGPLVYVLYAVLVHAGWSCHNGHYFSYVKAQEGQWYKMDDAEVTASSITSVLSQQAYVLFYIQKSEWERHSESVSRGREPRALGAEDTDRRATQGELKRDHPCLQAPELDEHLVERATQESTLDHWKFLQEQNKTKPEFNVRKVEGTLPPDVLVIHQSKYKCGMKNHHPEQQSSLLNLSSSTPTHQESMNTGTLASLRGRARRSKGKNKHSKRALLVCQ
# USP7 inh = blocks human USP7 ubiquitin-rhodamine cleavage; Q93009; purified USP7, Ub-rhodamine cleavage fluorescence; inhibition, % at 20 µM; 0.3% of 47,000 active
# UCHL1 inh = blocks human UCHL1 ubiquitin-rhodamine cleavage. P09936. purified UCHL1, Ub-rhodamine cleavage fluorescence. inhibition, % at 20 µM. 0.2% of 47,000 active
# The depositor's hits bear a star; i = inactive; x = no result shown. Shown are actives, neighbours in structure and some others; about 13% of the full set was active somewhere. Cut-off read from the data, not from the text of the source: active = inhibition above about 30%; inactive = the rest.
SMILES,USP8 block,USP10 block,USP30 block,USP17 block,USP7 inh,UCHL1 inh
CCOC(=O)c1ccc(NC(=O)C2CCCN(c3nc(-c4ccc(OC)cc4)no3)C2)cc1 (configuration not stated),24,4,37*,19,3,3
COc1ccc(S(=O)(=O)N(Cc2ccco2)Cc2cc3ccccc3[nH]c2=O)cc1,-16,25,42*,11,5,1
Cc1ccc(C)c(N(C(C)C(=O)NCc2ccncc2)S(C)(=O)=O)c1 (configuration not stated),18,3,35*,35*,1,10
O=C(COc1ccc2c3c(c(=O)oc2c1)CCC3)Nc1ccccc1N1CCOCC1,0,0,-16,0,-1,-1
O=C(COC(=O)c1cccc([N+](=O)[O-])c1)Nc1cccc(Oc2ccccc2)c1,2,12,32*,9,3,-1
COc1ccc(-c2ncc3c(=O)n(Cc4cccnc4)c(=O)n(C)c3n2)cc1,2,-3,36*,0,6,3
Cc1ccc(NC(=O)Cc2nnc3cc(-c4nc(C)no4)ccn23)cc1,62*,46*,69*,13,39*,6
COc1cccc(OC)c1C(=O)OCC(=O)Nc1ccc(Oc2ccccc2)cc1,11,8,23,14,14,7
O=C1N(Cc2cccc(Cl)c2)CCN1c1ccc(F)cc1F,1,0,9,0,-2,0
Cc1cc(C)c2c(N3CCOCC3)nc(C(=O)NCc3ccccc3)nc2n1,-68,-3,-17,-9,0,-5
Cc1ccc(S(=O)(=O)CCC(=O)OCC(=O)c2cc(C)n(-c3ccc4c(c3)OCO4)c2C)cc1,58*,6,3,41*,5,4
O=C(Cn1cnc2scc(-c3ccc4c(c3)CCCC4)c2c1=O)Nc1cc(Cl)ccc1Cl,0,-1,-84,-10,-8,-12
O=C(COc1ccccc1)Nc1cnc(-c2ccccc2)nc1,-1,-3,-23,44*,-2,1
N#Cc1cccc(NC(=O)Cc2noc3ccccc23)c1,-6,1,0,2,0,-1
Cn1c(CCN2CCOCC2)nc2cc(NC(=O)C3CCCCC3)ccc21,22,3,26,11,4,0
CCn1c(COc2ccc3c(c2)OCO3)nnc1SCc1ccc([N+](=O)[O-])cc1,-117,1,16,-1,-38,2
COc1ccc(OC)c(NC(=O)c2nc(C3CCC3)oc2C)c1,16,8,31*,15,5,7
CCCc1cc(=O)[nH]c(N=C(NC(=O)c2ccccc2)Nc2ccc(F)cc2)n1,3,-1,24,7,6,0
O=C(Cc1ccc(Cl)cc1)Nc1cc(-c2ccccn2)no1,6,0,5,40*,-15,-3
O=C1C(NS(=O)(=O)Cc2cccc(F)c2)CCN1c1ccccc1 (configuration not stated),9,4,34*,44*,5,2
CC(C)[C@H](NC(=O)N1CCn2c1nc1ccccc12)C(=O)N[C@H](Cc1ccccc1)C(=O)O,-1,5,-9,-5,3,-2
Cc1ccc(Cl)cc1N1CCN(C(=O)CC23CC4CC(CC(C4)C2)C3)CC1,8,7,30,6,5,8
Nc1ccc([N+](=O)[O-])cc1NC(=O)CSc1ccc2ccccc2c1,41*,8,-23,-15,4,5
CCC(C)c1ccc(N(C(=O)c2ccco2)C(C(=O)NC2CCCC2)c2ccc(N3CCOCC3)cc2)cc1 (configuration not stated),11,11,48*,12,3,8
O=C(NCc1ccc2c(c1)OCO2)c1c(O)c2cnn(Cc3ccccc3)c2[nH]c1=O,57*,12,0,7,8,0
SMILES,USP8 block,USP10 block,USP30 block,USP17 block,USP7 inh,UCHL1 inh
COc1ccc(OC)c(-c2cn3ccn(-c4ccc(F)c(Cl)c4)c(=O)c3n2)c1,94*,31*,19,39*,-57,22
CCC(=O)N(Cc1ccc(-c2cccc(Cl)c2)o1)C1CCS(=O)(=O)C1 (configuration not stated),-13,-7,-32,-13,-14,-3
Cc1ccc(S(=O)(=O)NCc2ccc(C(=O)NCCc3ccc(S(N)(=O)=O)cc3)cc2)cc1,63*,49*,88*,88*,21,3
CCCn1c2ccccc2n2c(C(C)=O)c(-c3ccccc3)nc12,3,8,17,13,8,10
COc1cccc2cc(C(=O)C3=C(O)C(=O)N(CCCN(C)C)C3c3ccco3)oc12 (configuration not stated),44*,-5,0,22,1,0
CCN1CCN(c2ccc(NC(=O)COc3cccc(C)c3)cc2)CC1,1,-2,32*,19,-1,-2
CC(Sc1nc2ncc(Cl)cc2[nH]1)C(=O)Nc1ccc2c(c1)OCO2 (configuration not stated),38*,-7,-13,25,5,1
CC1=C[C@H]2N(c3ccc(C)cc31)[C@H](C(=O)C(C)(C)C)[C@@H](C(=O)c1ccccc1)[C@]21C(=O)Nc2ccccc21,80*,-10,-93,41*,-6,-5
CCc1cc2c(NCc3ccc(F)cc3)ncnc2s1,18,2,27,32*,3,4
CC(=O)N1CCc2cc(CNS(=O)(=O)c3ccccc3F)ccc21,-19,-2,0,-6,-6,-4
C[C@@H]1OC(O[C@@H]2C[C@H](c3ccc4c(c3O)C(=O)C3=C(C4=O)[C@@]4(OC5CC[C@H](O)[C@H](C)O5)C(=O)C[C@](C)(O)C[C@@]4(O)C=C3)O[C@H](C)C2O)CC[C@@H]1O[C@H]1C[C@@H](O)[C@H](O)[C@@H](C)O1 (some centres not stated),-306,-8,-389,-45,-120,-142
CNC(=O)c1c2n(c3ncccc13)CCN(S(=O)(=O)c1ccc(-c3ccccc3)cc1)C2,14,34*,-22,52*,7,0
COc1ccc(/C=C2\NC(=O)[C@H]3Cc4ccccc4CN3C2=O)cc1,46*,10,-7,1,10,0
O=C(c1cccc2c1OCCO2)N1CCOCC1c1ccn[nH]1 (configuration not stated),-1,1,33*,11,2,-1
O=C(c1ccc2ncccc2c1)N1CCOC(c2cccc(Cc3cccc(Cl)c3)n2)C1 (configuration not stated),-14,-9,-23,-4,-31,3
O=C(c1noc2ccc(S(=O)(=O)Nc3cccc(F)c3)cc12)N1CCCCC1,-3,5,3,5,-4,4
Cc1cc2c(cc1CCc1cc3c(cc1C)OCO3)OCO2,-6,3,0,0,2,-1
O=C(NCCc1ccccn1)c1cc(-c2ccc(Br)cc2)n[nH]1,20,6,34*,80*,1,0

# Screening results from PubChem.
